# Assay outcomes from PubChem.
# In the library only some 2.2% were active in any assay of this set; here they are far more common.
# aSyn UTR inh: MLPCN primary screen, SNCA 5' untranslated region. alpha-synuclein 5'UTR reporter, inhibitor activity. inhibition, % (tested at 7.5 µM). AID 1813. 0.82% of 300,000 active; in the data active = inhibition above about 60%;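 also: H4 neuroglioblastoma cells stably carrying SNCA 5'UTR luciferase fusion; 0% = DMSO wells and 100% = positive control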
# APP transl inh: APP translation inhibition; SH-SY5Y APP 5'UTR-luciferase reporter, luminescence; 0.82% of 190,000 active; inhibition, % at 2 µM;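 active = inhibition above a set limit, derived from the sample mean plus 3 SD, cut at about 45% in these data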
# IEC-6 tox: kills IEC-6 intestinal cells in KLF5 counter-screen; IEC-6 cytotoxicity, luminescence viability; inhibition, % at 5 µM; 0.78% of 290,000 active; in the data active = inhibition above about 22%;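 also: 0% = plate median of test compound wells and 100% = cytotoxic reference compound wells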
# Ba/F3 V617F tox: loss of viability in JAK2V617F-driven Ba/F3 cells | Ba/F3 EpoR-JAK2V617F viability, ATP luminescence | inhibition, % at 5.6 µM | 1.1% of 220,000 active;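 active = inhibition above the campaign mean plus 3 SD over all tested compounds, cut at about 24% in these data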;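 also: cytokine-independent growth of Ba/F3 cells driven by EpoR plus mutant JAK2; 0% = DMSO-treated cells and 100% = JAK inhibitor I control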
# BaF3 parental: parental Ba/F3 viability inhibition as JAK2V617F counter-screen | CellTiter-Glo ATP luminescence | inhibition, % at 5.6 µM | 1.1% of 220,000 active | AID 1486;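 active = inhibition above a per-campaign cutoff, the mean inhibition of all tested compounds plus 3 SD, cut at about 27% in these data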;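 also: 0% = DMSO wells and 100% = JAK Inhibitor I control wells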
# KLF5 inhibitor: suppresses KLF5 promoter-driven expression; 0.23% of 290,000 active; inhibition, % at 5 µM; AID 1700; DLD-1 KLF5 promoter-luciferase reporter, luminescence;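 active = inhibition above a per-plate limit of that plate's mean compound inhibition plus 3 SD, cut at about 60% in these data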;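 also: 0% = DMSO wells and 100% = LY294002 at 200 µM; higher means less KLF5 promoter-driven luciferase light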
# * hit, by the source's call; . = not tested or not shown.
SMILES,aSyn UTR inh,APP transl inh,IEC-6 tox,Ba/F3 V617F tox,BaF3 parental,KLF5 inhibitor
CCOC(=O)c1c(C)[nH]c2cc(Br)c(O)cc12,-92,55*,3,-2,8,1
CCC1(c2ccccc2)NC(=O)N(CC(=O)NC2(C#N)CCCCC2)C1=O (stereo not given),5,.,.,.,.,.
c1ccc(-c2cn(-c3ccccc3)c3[n+]2CCCS3)cc1,13,.,4,68*,63*,10
Cc1ccc(C(=O)Nc2ccc3c(c2)OCCO3)cc1,89*,.,3,.,.,48
CCC(C)Nc1nc(N)c([N+](=O)[O-])c(NC2CCCCC2)n1 (stereo not given),102*,.,10,.,.,-4
Cc1ccccc1CNc1ncnc2cc(Cl)ccc12,-2,.,9,.,.,-3
Cc1cc(C2=NNC(=NC3CC3)SC2)c(C)n1-c1ccccc1,95*,76*,0,-2,3,21
Nn1cnnc1N/N=C/c1cc(Br)cc(Br)c1O,-5,16,31*,9,3,-33
COc1ccc(CCNc2ncnc3c2oc2ccccc23)cc1OC,-44,12,18,51*,62*,1
COC(=O)c1cc(S(=O)(=O)NCC2CCN(CCc3cccs3)CC2)cn1C,14,.,-6,.,.,11
CC1(C)Cc2c(sc(NC(=O)COc3ccc(Cl)cc3Cl)c2C(N)=O)C(C)(C)N1,62*,.,7,.,.,-14
O=C(Nc1ccc(N2CCOCC2)c(Cl)c1)c1ccc([N+](=O)[O-])o1,-56,95*,-4,1,-5,-18
NC(=O)CSc1nnc(COc2ccccc2)n1Cc1ccco1,5,-12,-8,-2,10,-13
N#Cc1c(-c2ccc(Cl)cc2)c2c([nH]c1=O)-c1ccccc1OC2,17,.,-2,12,51*,5
O=c1cc2oc3cc(O)c(O)cc3c(-c3ccccc3[N+](=O)[O-])c-2cc1O,71*,.,12,.,.,-4
Cc1ccc(CNCC(O)(c2ccccc2)c2ccc(Cl)cc2)cc1 (stereo not given),3,5,7,19,29*,-15
O=C(COC(=O)c1ccccc1[N+](=O)[O-])Nc1cccnc1Cl,11,.,.,.,.,.
O=C1N[C@@H](Cc2ccccc2)C(=O)N2[C@@H]1C[C@@]1(Br)c3ccccc3N(S(=O)(=O)c3ccccc3)[C@@H]21,-18,.,.,.,.,.
S=C(Nc1ccccc1)N1CCCN1c1ccccc1,-9,.,0,24*,30*,-36
Cc1ccccc1N1C(N)=NC(N)=NC1(C)C,9,-4,-4,56*,57*,-17
Cc1ccc(-c2ccnc3c(Cl)c(C)nn23)cc1,69*,.,17,.,.,-24
N/C(=N\OC(=O)c1ccc([N+](=O)[O-])cc1Cl)c1ccccn1,69*,.,1,.,.,65*
CCOc1ccc(NC2=C(OC)C(=O)c3ccccc3C2=O)cc1,-94,7,-2,-1,11,-22
Cn1c(=O)n(C)c2cc(NC(=O)COc3ccc(F)cc3)ccc21,-18,.,-4,.,.,-21
CC(C)CC(C(=O)NC(C)(C)C)N(Cc1ccccc1Cl)C(=O)c1snc(C(N)=O)c1N (stereo not given),20,.,-3,.,.,-27
SMILES,aSyn UTR inh,APP transl inh,IEC-6 tox,Ba/F3 V617F tox,BaF3 parental,KLF5 inhibitor
Cc1cccc(C(=O)NC(=S)Nc2c(C)n(C)n(-c3ccccc3)c2=O)c1,14,.,0,.,.,-7
Cc1cnc(C(=O)OCC(=O)NC(C)C)cn1,2,-3,-2,-7,51*,-13
CC(/C=N/NC(=O)c1cc(-c2ccccc2)nc2ccccc12)=C\c1ccco1,-6,85*,4,-5,4,-6
CCn1c(C)c2c(C)nnc(C)c2c1C,0,-11,0,5,9,-7
COc1ccc(CCN2CC(C(=O)N3CCCCCC3)CCC2=O)cc1 (stereo not given),-14,.,-2,.,.,-15
CCCOC(=O)C(C)n1cnc2sc(C)c(C)c2c1=O (stereo not given),-13,10,-1,-6,46*,-22
COC(=O)c1scc(C)c1NC(=O)c1ccccc1F,3,.,1,.,.,-12
Cc1ccc2c(CN(C)Cc3cccc(F)c3)cc(=O)oc2c1,-124,.,14,.,.,-103
COc1cc(NC(=O)c2cccs2)c(OC)cc1NC(=O)CCC(=O)Nc1ccc(C)cc1,12,.,3,.,.,-8
O=C(N/N=C/c1c(O)ccc2ccccc12)c1cccc(C(F)(F)F)c1,111*,79*,10,4,6,18
COc1ccc(OC)c(NC(=O)CSc2nc3ccccc3c3nc4ccccc4n23)c1,.,-2,2,2,5,-4
O=C(Nc1ccccc1)Nc1cccc(Cl)c1Cl,-237,-55,7,-2,5,-15
COc1ccc(OCc2cccc(C(=O)O)c2)cc1,128*,.,.,.,.,.
Cc1c(CCC(=O)N2CCC(C(=O)O)(c3ccccc3)CC2)c(=O)oc2cc3oc4c(c3cc12)CCCC4,67*,.,3,.,.,-37
O=C(COC(=O)C1CCC1)NCc1ccc(F)cc1,-3,.,.,.,.,.
CCc1ccc(CN(C)C(=O)c2cc(COc3cc(C)c(Cl)c(C)c3)on2)nc1,-31,.,-2,.,.,-11
O=C1COc2ccc3ccccc3c21,-1,.,1,.,.,-52
COc1ccc(C2=Nn3c(nnc3-c3ccco3)SC2)cc1OC,79*,-4,7,13,0,-39
CCc1cccc(CC)c1-n1c(-c2cccnc2)n[nH]c1=S,4,-12,-3,1,4,-34
COc1cc2c(cc1O)CC[C@@H]1[C@@H]2CC[C@]2(C)[C@@H](O)CC[C@@H]12,75*,93*,74*,76*,78*,57
C=CCn1c(O)c(N=NC(=O)c2ccc3c(c2)OCO3)c2ccccc21,-27,50*,-2,-3,-1,-20
CCC(C)n1ncn(-c2ccc(N3CCN(c4ccc(OCC5COC(Cn6cncn6)(c6ccc(Cl)cc6Cl)O5)cc4)CC3)cc2)c1=O (stereo not given),100*,.,4,4,-6,-33
Cc1ccc(C(=O)Nc2cccc(C(F)(F)F)c2)cc1Nc1ncnc2nc[nH]c12,78*,.,.,.,.,.
COc1ccc(-c2cc(C(=O)N3CCCC3)c3ccccc3n2)cc1,-49,.,7,.,.,-45
O=C(O)c1cc(OCc2ccccc2)cc(OCc2ccccc2)c1,1,.,-2,.,.,-18
CCCCNC(=O)COC(=O)c1ccc(F)cc1Cl,-3,-13,-2,0,6,-8
CC(C)(C)Nc1nc(C(N)=O)nc(N2CCOCC2)n1,10,60*,9,-1,1,-48
